Source: PubChem
Sampled rows, rich in hits. Any-hit rate of the full collection: about 3.5%.
TEAD-YAP block – TEAD-YAP interaction inhibition; HEK-TIYL cells, TEAD-Gal4/YAP UAS-luciferase luminescence; inhibition, % at 9.12 µM; 640,000 tested, 1.4% active; AID 1259422; in the data active = inhibition above about 32%
FBW7 activator – activators of human E3 ligase FBW7; 650,000 tested, 0.13% active; AlphaScreen FBW7–phospho-cyclin E peptide binding, activator screen; AID 1259310; normalized activity (activation), % at 26.1 µM; in the data active = normalized activity above about 1.9%;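 also: purified mutant Fbw7 with reduced substrate affinity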
GPR151 activ – activates the human receptor GPR151; AID 1508602; activation, % at 11.2 µM; 650,000 tested, 1% active; PathHunter beta-arrestin GPR151 cells, luminescence; in the data active = activation above about 4.9%
MITF inh – human MITF inhibition, primary screen. O75030. AlphaScreen MITF homodimerization, bead proximity signal. inhibition, % at 2.6 µM. 650,000 tested, 0.91% active. AID 1259374; in the data active = inhibition above about 50%
Target sequence (O75030 whole entry, looked up): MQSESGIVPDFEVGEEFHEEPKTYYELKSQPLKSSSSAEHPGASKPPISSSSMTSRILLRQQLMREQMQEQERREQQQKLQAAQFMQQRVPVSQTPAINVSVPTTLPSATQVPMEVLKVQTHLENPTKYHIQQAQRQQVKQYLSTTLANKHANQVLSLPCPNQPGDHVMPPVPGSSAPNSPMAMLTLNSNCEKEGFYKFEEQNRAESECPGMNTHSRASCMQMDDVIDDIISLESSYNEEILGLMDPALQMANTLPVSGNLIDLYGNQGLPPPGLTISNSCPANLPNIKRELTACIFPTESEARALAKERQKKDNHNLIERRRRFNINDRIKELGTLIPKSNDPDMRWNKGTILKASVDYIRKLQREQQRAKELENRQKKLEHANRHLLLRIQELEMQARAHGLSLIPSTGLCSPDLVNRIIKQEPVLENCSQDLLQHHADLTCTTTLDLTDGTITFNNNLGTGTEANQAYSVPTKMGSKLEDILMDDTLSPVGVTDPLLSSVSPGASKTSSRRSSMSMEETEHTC
GPR151 confirm – confirmation of human GPR151 activators; GPR151 PathHunter beta-arrestin cells, luminescence, 90 min; % of EA-reagent control over plate median; activation, % at 11.2 µM; 6,700 tested, under 10 active; shares compounds with GPR151 activ;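 active = mean percent activation across replicates above the confirmation screen cutoff of 4.91%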
GPR119 ag – counter-screen for GPR151 activators: effect on human GPR119; shares compounds with GPR151 activ; GPR119 PathHunter beta-arrestin cells, luminescence, 90 min; 0 = compound-well median, 100 = enzyme-acceptor control; activation, % at 11.2 µM; 6,700 tested, 0.3% active; AID 1508611;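 active = mean percent activation in the counterscreen above 29.09%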;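 also: counterscreen on off-target GPR119 to flag nonselective hits from the GPR151 activator screen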
Each line names hits and unclear results; the compound was inactive in the other large screens (follow-up assays come after a bar, where shown).

COCCN(C(=O)c1csnn1)C(C(=O)NC(C)(C)C)c1sccc1C (stereo not given)	none
CC(=O)c1ccc(NC(=O)c2ccc3c(c2)C(=O)N(c2ccccn2)C3=O)cc1	none
CCc1nc2sc(C(c3cccc(OC)c3)N3CCC(C(N)=O)CC3)c(O)n2n1 (stereo not given)	GPR151 activ 5.8 | GPR151 confirm inactive | GPR119 ag inactive
c1csc(CNc2ccc3ncc(-c4cccc5cccnc45)n3n2)c1	none
Cc1cccc(C)c1NC(=O)c1cc2c(C)nn(-c3ccccc3)c2s1	none
Cc1c(C(=O)N/N=C/c2ccc(Br)cc2)nc2ccccn12	none
O=C(CSc1nc2ccccc2s1)NCc1ccco1	GPR151 activ 6.1 | GPR151 confirm inactive | GPR119 ag inactive
Cc1ccc(C(=O)c2ccccc2)cc1[N+](=O)[O-]	GPR151 activ 8.7 | GPR151 confirm inactive | GPR119 ag inactive
CN(C)CC(C)(O)c1ccc2c(c1)CN(Cc1ccc3c(c1)OCCO3)CCO2 (stereo not given)	GPR151 activ 4.9 | GPR151 confirm inactive | GPR119 ag inactive
CC(C)NC(=O)C1CC(=O)N(c2ccc(Cl)cc2)C1 (stereo not given)	GPR151 activ 5.8 | GPR151 confirm inactive | GPR119 ag inactive
CS(=O)(=O)NCC1CCC(C(=O)NC2CCN(Cc3ccccc3)CC2)CC1 (stereo not given)	GPR151 activ 5.6 | GPR151 confirm inactive | GPR119 ag inactive
Cc1ccc2nc(/C(C#N)=C\c3ccccc3OCC#N)[nH]c2c1	GPR151 activ 5.1 | GPR151 confirm inactive | GPR119 ag inactive
CC(C)CCN1C(=O)CCc2cc(NC(=O)NCc3ccc(F)cc3)ccc21	none
CCCCNCc1cc(Cl)c(OCC(=O)NC(C)(C)C)c(OCC)c1	GPR151 activ 7.0 | GPR151 confirm inactive | GPR119 ag inactive
CN(C)c1ncc(CN2CCN(Cc3ccc(F)cc3)C(CCO)C2)s1 (stereo not given)	none
O=C(COc1ccc(Cl)cc1)NCCCS(=O)(=O)N1CCN(c2ncccn2)CC1	GPR151 activ 7.5 | GPR151 confirm inactive | GPR119 ag inactive
CCN(CC)c1ccc(/C=N/NC(=O)c2ccccc2Cl)c(O)c1	GPR151 activ 7.3 | GPR151 confirm inactive | GPR119 ag inactive
O=C(Nc1nnc(S(=O)(=O)N2CCCCC2)s1)C12CC3CC(CC(C3)C1)C2	GPR151 activ 5.5 | GPR151 confirm inactive | GPR119 ag inactive
O=C1C2CCCCC2C(=O)N1CC(=O)N1c2ccccc2Sc2ccccc21 (stereo not given)	none
CCN(CC)CCn1c(N)c(C(=O)Nc2ccccc2C)sc1=S	GPR151 activ 6.0 | GPR151 confirm inactive | GPR119 ag inactive
Cc1cc(-c2nnco2)c(C)n1-c1ccccc1	none
CCOC(=O)C(=O)Nc1ccc2nc3n(c(=O)c2c1)CCCCC3	GPR151 activ 5.4 | GPR151 confirm inactive | GPR119 ag inactive
CCCCN(C)CCCN(Cc1cccs1)C(=S)Nc1cc(C)cc(C)c1	none
CC[C@H](Cn1nc(-c2ccc(OC)cc2)ccc1=O)NC(=O)c1ccc2nc(C)[nH]c2c1	none
O=C(C(=O)N1CCN(c2cccc(Cl)c2)CC1)N1CCCCC1	GPR151 activ 5.3 | GPR151 confirm inactive | GPR119 ag inactive
CC1=C/C(=N\OS(=O)(=O)c2ccccc2)C(C(C)C)=CC1=O	GPR151 activ 8.5 | GPR151 confirm inactive | GPR119 ag inactive
COC(=O)CSc1nnc(C)n1-c1ccc(N(C)C)cc1	GPR151 activ 5.6 | GPR151 confirm inactive | GPR119 ag inactive
COc1cc(C(=O)/C(=C/c2ccc(C)cc2)c2nc3ccccc3o2)cc(OC)c1OC	none
Cc1cccc(OCC(=O)N2CCN(c3ccccn3)CC2)c1C	none
C/C(=N\NC(=O)C(F)(F)F)c1ccc(Cl)cc1Cl	none
CS(=O)(=O)N(CC(=O)Nc1cccc(F)c1)c1ccccc1F	none
COc1cc(N=Cc2c(O)n(-c3ccccc3F)c(=S)[nH]c2=O)cc(OC)c1	GPR151 activ 5.4 | GPR151 confirm inactive | GPR119 ag inactive
O=C(Nc1nc2ccc(Cl)cc2s1)c1ccc2c(c1)OCO2	none
Cc1ccc(N2C(=O)CSC23C(=O)Nc2ccccc23)cc1Br (stereo not given)	GPR151 activ 5.0 | GPR151 confirm inactive | GPR119 ag inactive
O=C(CCn1c(=S)[nH]c2ccccc2c1=O)N1CCN(c2cccc(Cl)c2)CC1	none
O=C1c2cccc3cccc(c23)N1Cn1c(=S)sc2ccccc21	none
Cc1cc([N+](=O)[O-])ccc1NC(=S)NC(=O)COc1ccccc1	GPR151 activ 7.3 | GPR151 confirm inactive | GPR119 ag inactive
COC(=O)CN1C(=O)S/C(=C/c2cccc([N+](=O)[O-])c2O)C1=O	GPR151 activ 5.3 | GPR151 confirm inactive | GPR119 ag inactive
CCc1ccc(NC(=O)c2ccc(N3CCCC3)c([N+](=O)[O-])c2)cc1	none
C#CCn1c(=NC(=O)C2CC2)sc2cc(S(C)(=O)=O)ccc21	GPR151 activ 6.5 | GPR151 confirm inactive | GPR119 ag inactive
CN(C)CC(C)(C)CNCC(=O)Nc1cc(C(F)(F)F)cc(C(F)(F)F)c1	GPR151 activ 6.0 | GPR151 confirm inactive | GPR119 ag inactive
COc1ccc2oc(C(=O)c3ccc(F)cc3)c(NC(=O)CN3CCCCC3)c2c1	none
CCC(Sc1nc2ccccc2c(=O)n1CC1CCC(C(=O)NCc2ccccc2)CC1)C(=O)NCc1ccco1 (stereo not given)	none
CC(=O)c1ccc(-c2cc(F)cc3c2OC(CNC(=O)CN(C)C)C3)s1 (stereo not given)	GPR151 activ 5.6 | GPR151 confirm inactive | GPR119 ag inactive
O=C(CN(CCc1ccccc1)S(=O)(=O)c1ccccc1)NCc1ccco1	none
COc1ccc(CN2CCOCC2)c(OC)c1	none
NC(=O)c1c(NC(=O)c2cc3ccccc3oc2=O)sc2c1CCCCCC2	GPR151 activ 28 | GPR151 confirm inactive | GPR119 ag inactive
O=C(Nc1ccc(N2CCC(NCCN3CCNC3=O)CC2)cc1)C1CCCC1	GPR151 activ 6.3 | GPR151 confirm inactive | GPR119 ag inactive
COc1ccc(-n2cc(-c3ccccc3)c3c(NCCc4ccc(OC)c(OC)c4)ncnc32)cc1	GPR151 activ 5.1 | GPR151 confirm inactive | GPR119 ag inactive
CCc1ccc(C2=CC(c3cccc(OC)c3)n3ncnc3N2)cc1 (stereo not given)	none
COc1ccccc1NCC(=O)N/N=C/c1cc(Br)ccc1O	GPR151 activ 9.8 | GPR151 confirm inactive | GPR119 ag inactive
CCOc1ccc(C(=O)NC(=S)Nc2cccnc2)cc1[N+](=O)[O-]	none
O=C(O)C(=O)/C=C(\O)c1ccc(Cl)cc1	GPR151 activ 13 | GPR151 confirm inactive | GPR119 ag inactive
COCC(C)NC(=O)c1ccc(OC2CCN(Cc3ccccn3)CC2)cc1 (stereo not given)	GPR151 activ 5.8 | GPR151 confirm inactive | GPR119 ag inactive
CC(=O)c1ccc(NC(=O)N2CCN(Cc3nc4ccccc4[nH]3)CC2)cc1	none
Cc1cccc(NC(=S)NC(=O)c2cccc(Br)c2)n1	none
O=C(NC1CCSC1=O)c1cccc(C(=O)NC2CCSC2=O)c1 (stereo not given)	GPR151 activ 5.3 | GPR151 confirm inactive | GPR119 ag inactive
CCC(C(=O)NC(C)(C)C)N(C(=O)Cn1nnc(-c2ccc(C)o2)n1)c1cccc(F)c1 (stereo not given)	none
